Measurements as given in ChEMBL document CHEMBL1157539, “Thousands of chemical starting points for antimalarial lead identification” (Nature, 2010).

Experiments:
Type in all cases: functional
Plasmodium falciparum [1] = assay: GSK_TCMDC: Inhibition of Plasmodium falciparum 3D7 in whole red blood cells, using parasite LDH activity as an index of growth. Test compounds present at 2uM
Plasmodium falciparum [2] = assay: GSK_TCMDC: Inhibition of Plasmodium falciparum Dd2 in whole red blood cells, using parasite LDH activity as an index of growth. Test compounds present at 2uM
HepG2 = assay: GSK_TCMDC: Percent inhibition of human HepG2 cell line. Test compounds present at 10uM.

SMILES | Inhibition (Plasmodium falciparum [1]) | Inhibition (Plasmodium falciparum [2]) | Inhibition (HepG2)
CN(C)CCCc1cc(NC(=O)Nc2cccc(Cl)c2Cl)ccc1I.Cl | 100% | 45% | 12%
Cc1[nH]c(C)c(-c2csc3ccccc23)c(=O)c1Cl | 97% | 75% | 7%
O=C(n1c(-c2cc3ccccc3n2C(=O)C(F)(F)F)cc2ccccc21)C(F)(F)F | 94% | 80% | 30%
COc1cc2nc(NCC3CCCCC3)nc(NCc3ccccc3)c2cc1OC | 100% | 100% | 18%
COc1ccc(C(=O)NC(c2ccc(Cl)cc2Cl)c2cc(Cl)c3cccnc3c2O)cc1 (stereo not given) | 84% | 48% | 46%
C=C[C@]1(C)C[C@@H](OC(=O)NC(=O)CCCS(=O)(=O)c2nnc(C)s2)[C@]2(C)[C@H](C)CC[C@]3(CCC(=O)[C@H]32)[C@@H](C)[C@@H]1O | 94% | 97% | 0%
Cc1c(CNCCCNc2cc(=O)c3ccccc3[nH]2)sc(C(F)F)c1Br.Cl | 98% | 29% | 0%
COc1c(C2CCN(CCCCNC(=O)c3ccc(-c4ccc(Cl)cc4)cn3)CC2)ccc2c1CCCC2 | 93% | 14% | 100%
O=C1CCCC1Sc1nc2ccccc2c(=O)n1-c1ccc(Cl)c(Cl)c1 (stereo not given) | 97% | 42% | 10%
Cn1c(NC(=O)C2CCC(CNC(=O)c3ccc(O)c(-c4ccc(Cl)c(Cl)c4)c3)CC2)nc2ccccc21 (stereo not given) | 99% | 100% | 40%
